# Test results as given in the supplement of paper PMC12819154, “High-throughput peptide-centric local stability assay extends protein–ligand identification to membrane proteins, tissues and bacteria” (Nature Structural & Molecular Biology, 2025).
# Compound: Nc1ncnc2c1ncn2[C@@H]1O[C@H](COP(=O)(O)OP(=O)(O)OP(=O)(O)O)[C@@H](O)[C@H]1O [adenosine 5'-triphosphate]
# Assay: log2 fold change of tryptic peptide abundance, ligand vs vehicle (limited proteolysis) (log2 ratio); higher = more trypsin-susceptible (destabilized)
# Settings: ligand concentration: 5 mM; sample: E. coli desalted lysate; replicate design: treated before aliquoting
# Procedure: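 HT-PELSA: desalted E. coli K-12 BW25113 lysate (with 12 mM MgCl2) incubated with 5 mM ATP (pH 7) or water for 30 min at 25 C, then a 4 min trypsin pulse at 22 C. Peptides were quantified by DIA-MS (4 replicates). Value is the peptide log2 fold change (treated/control); negative = stabilized. Scale: negative = ligand-stabilized region.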
# 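Further: lysate desalted by size exclusion to strip endogenous ATP, peptide intensities built from DIA-NN precursor signals, and peptides missing any value discarded before comparison.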
# Chain of UniProt P76502 (P76502 whole entry): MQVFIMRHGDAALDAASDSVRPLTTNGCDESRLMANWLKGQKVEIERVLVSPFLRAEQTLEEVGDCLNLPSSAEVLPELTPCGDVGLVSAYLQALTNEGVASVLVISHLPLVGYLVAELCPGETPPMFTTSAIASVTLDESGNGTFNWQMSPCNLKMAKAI
# Chain of UniProt P18775 (P18775 whole entry): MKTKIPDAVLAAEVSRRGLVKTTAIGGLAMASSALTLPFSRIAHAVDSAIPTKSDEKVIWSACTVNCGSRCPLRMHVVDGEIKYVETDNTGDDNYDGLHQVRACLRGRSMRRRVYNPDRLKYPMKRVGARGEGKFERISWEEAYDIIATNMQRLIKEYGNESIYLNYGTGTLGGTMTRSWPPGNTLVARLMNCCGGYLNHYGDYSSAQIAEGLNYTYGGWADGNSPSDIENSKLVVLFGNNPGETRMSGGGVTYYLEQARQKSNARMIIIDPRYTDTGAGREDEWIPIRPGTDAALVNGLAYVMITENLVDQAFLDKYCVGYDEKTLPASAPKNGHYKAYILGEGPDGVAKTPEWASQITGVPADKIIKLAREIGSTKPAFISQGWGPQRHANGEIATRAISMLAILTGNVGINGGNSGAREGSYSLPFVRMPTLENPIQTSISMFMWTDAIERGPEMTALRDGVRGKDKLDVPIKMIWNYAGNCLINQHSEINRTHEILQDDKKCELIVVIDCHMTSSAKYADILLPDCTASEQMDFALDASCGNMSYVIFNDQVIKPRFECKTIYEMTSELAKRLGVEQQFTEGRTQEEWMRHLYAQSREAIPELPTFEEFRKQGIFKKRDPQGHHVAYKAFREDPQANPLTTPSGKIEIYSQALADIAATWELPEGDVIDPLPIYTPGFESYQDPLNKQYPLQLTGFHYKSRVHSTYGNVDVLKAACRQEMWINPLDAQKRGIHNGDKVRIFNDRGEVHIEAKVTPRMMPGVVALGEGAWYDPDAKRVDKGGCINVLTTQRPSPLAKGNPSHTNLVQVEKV
# Chain of UniProt P00946 (P00946 whole entry): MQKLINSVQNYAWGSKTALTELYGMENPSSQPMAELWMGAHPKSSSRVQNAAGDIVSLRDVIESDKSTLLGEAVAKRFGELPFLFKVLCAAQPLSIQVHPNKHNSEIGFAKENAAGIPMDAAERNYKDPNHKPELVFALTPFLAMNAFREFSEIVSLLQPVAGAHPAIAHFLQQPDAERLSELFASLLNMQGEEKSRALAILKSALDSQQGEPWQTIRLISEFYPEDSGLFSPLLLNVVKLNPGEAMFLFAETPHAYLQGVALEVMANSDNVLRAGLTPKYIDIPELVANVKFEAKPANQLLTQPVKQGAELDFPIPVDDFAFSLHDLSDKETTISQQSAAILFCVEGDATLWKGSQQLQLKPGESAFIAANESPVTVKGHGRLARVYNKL
# Chain of UniProt P52073 (P52073 whole entry): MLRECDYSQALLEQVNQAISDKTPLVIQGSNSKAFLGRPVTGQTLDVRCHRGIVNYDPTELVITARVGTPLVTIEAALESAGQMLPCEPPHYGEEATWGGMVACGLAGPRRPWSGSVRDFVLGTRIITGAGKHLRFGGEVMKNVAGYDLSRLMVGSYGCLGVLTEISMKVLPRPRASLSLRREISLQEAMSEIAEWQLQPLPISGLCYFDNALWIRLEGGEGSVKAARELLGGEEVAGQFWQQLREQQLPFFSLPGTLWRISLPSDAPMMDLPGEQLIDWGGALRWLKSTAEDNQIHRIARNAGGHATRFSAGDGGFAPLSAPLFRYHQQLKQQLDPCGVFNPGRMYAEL
# Chain of UniProt P25742 (P25742 whole entry): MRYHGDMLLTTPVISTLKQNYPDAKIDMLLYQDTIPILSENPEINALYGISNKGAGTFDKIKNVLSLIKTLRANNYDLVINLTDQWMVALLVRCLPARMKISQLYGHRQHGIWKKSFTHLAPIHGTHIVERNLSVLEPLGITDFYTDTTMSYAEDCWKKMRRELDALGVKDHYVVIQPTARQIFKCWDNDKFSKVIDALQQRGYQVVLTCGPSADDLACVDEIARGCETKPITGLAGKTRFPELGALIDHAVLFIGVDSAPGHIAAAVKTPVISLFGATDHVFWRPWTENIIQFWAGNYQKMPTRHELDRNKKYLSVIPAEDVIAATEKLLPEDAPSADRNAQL
# Chain of UniProt P25666 (P25666 whole entry): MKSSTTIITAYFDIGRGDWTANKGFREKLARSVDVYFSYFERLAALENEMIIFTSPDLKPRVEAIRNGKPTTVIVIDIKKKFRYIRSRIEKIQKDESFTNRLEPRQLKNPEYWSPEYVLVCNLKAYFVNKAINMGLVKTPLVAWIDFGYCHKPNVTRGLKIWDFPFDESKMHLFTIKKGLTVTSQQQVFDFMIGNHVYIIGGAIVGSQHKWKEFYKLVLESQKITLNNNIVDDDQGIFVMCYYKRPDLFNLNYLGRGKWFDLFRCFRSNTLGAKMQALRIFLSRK
# Chain of UniProt P25553 (P25553 whole entry): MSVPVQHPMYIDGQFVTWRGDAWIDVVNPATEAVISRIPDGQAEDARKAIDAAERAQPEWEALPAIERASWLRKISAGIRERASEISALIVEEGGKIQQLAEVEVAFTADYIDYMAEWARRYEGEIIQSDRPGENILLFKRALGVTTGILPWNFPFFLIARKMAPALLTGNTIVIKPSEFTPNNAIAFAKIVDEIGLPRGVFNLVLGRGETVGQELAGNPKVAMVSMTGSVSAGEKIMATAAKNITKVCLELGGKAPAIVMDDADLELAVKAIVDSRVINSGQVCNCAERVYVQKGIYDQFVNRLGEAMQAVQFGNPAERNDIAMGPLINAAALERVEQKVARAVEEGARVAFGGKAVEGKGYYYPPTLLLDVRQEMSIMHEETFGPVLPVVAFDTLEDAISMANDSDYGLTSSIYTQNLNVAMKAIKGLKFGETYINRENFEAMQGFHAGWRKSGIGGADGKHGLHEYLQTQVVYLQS
# Chain of UniProt P04994 (P04994 whole entry): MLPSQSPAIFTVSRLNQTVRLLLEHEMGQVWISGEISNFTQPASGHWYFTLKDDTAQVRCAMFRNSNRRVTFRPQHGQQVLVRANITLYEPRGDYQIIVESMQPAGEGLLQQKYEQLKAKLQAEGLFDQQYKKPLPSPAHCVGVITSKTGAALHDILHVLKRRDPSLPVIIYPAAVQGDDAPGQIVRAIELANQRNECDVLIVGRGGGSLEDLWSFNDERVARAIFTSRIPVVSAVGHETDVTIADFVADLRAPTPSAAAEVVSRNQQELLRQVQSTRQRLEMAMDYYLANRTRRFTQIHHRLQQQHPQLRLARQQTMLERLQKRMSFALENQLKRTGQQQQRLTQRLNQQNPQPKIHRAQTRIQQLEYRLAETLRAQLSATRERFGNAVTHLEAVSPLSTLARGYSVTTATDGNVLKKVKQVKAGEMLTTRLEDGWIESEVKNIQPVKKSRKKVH
# Chain of UniProt P05804 (P05804 whole entry, looked up): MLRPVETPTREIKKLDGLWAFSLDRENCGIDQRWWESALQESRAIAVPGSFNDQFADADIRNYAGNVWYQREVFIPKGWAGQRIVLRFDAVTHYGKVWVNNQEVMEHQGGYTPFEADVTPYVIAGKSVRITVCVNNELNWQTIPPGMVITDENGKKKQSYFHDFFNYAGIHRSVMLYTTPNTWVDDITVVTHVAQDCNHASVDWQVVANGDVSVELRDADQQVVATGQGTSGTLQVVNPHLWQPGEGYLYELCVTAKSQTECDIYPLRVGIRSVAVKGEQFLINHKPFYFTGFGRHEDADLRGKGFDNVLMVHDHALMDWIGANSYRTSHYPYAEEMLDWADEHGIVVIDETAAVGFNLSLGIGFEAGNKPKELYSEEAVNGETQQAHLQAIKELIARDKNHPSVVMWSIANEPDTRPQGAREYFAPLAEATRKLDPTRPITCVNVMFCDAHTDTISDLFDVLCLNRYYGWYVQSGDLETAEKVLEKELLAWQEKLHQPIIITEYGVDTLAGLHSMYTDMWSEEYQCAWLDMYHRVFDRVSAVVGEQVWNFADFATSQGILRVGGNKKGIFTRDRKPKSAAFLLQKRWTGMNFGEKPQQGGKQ
# Chain of UniProt P13857 (P13857 whole entry): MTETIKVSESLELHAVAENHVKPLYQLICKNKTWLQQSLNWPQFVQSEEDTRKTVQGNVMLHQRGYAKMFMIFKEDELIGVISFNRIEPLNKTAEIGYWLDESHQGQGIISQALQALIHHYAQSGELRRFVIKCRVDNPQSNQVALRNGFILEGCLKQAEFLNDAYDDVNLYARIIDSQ
# Chain of UniProt P77148 (P77148 whole entry): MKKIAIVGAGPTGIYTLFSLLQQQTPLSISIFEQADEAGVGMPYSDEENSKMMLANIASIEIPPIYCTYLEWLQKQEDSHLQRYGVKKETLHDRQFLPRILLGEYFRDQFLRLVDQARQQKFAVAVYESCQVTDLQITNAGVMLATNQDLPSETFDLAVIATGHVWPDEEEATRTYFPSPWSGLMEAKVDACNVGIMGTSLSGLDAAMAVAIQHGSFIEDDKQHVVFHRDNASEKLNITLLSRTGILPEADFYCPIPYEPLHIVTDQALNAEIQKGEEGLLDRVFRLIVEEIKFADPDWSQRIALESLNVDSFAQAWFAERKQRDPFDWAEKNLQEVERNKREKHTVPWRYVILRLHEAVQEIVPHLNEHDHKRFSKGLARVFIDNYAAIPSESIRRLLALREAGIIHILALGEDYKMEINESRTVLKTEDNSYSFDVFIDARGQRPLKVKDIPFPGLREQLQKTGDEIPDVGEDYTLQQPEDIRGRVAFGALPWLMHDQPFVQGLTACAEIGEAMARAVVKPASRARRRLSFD
# Chain of UniProt P0A8Y3 (P0A8Y3 whole entry): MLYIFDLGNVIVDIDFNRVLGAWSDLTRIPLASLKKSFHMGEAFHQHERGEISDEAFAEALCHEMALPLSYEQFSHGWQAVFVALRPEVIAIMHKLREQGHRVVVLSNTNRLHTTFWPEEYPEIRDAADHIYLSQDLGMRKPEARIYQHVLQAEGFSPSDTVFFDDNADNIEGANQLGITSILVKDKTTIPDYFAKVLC
# Chain of UniProt P07013 (P07013 whole entry): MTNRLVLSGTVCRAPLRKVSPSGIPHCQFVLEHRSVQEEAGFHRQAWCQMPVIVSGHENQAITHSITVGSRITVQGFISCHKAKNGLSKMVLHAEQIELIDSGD
row,Target,log2 fold change
1,"UniProt P10346 (peptide sequence: IAEDGNPQVLIKNPPSQR, peptide start residue: 214)",0.654
2,"UniProt P07013 (peptide sequence: LVLSGTVCR, peptide start residue: 5)",-0.606
3,"UniProt P21420 (peptide sequence: HYFSSNDADDGDTTYAR, peptide start residue: 44)",-0.336
4,"UniProt P77783 (peptide sequence: MNHPDRLK, peptide start residue: 109)",-0.483
5,"UniProt P04949 (peptide sequence: NQSALSSSIER, peptide start residue: 21)",0.651
6,"UniProt P77804 (peptide sequence: LEGYQEDQAKK, peptide start residue: 423)",0.387
7,"UniProt P0A8Y3 (peptide sequence: VVVLSNTNR, peptide start residue: 103)",0.564
8,"UniProt P04994 (peptide sequence: TGAALHDILHVLK, peptide start residue: 149)",0.643
9,"UniProt P37440 (peptide sequence: LADELCGR, peptide start residue: 45)",-0.817
10,"UniProt P77307 (peptide sequence: HQLVVTQLK, peptide start residue: 249)",-0.533
11,"UniProt P21599 (peptide sequence: VLEVQGMK, peptide start residue: 138)",-1
12,"UniProt P77148 (peptide sequence: ILLGEYFR, peptide start residue: 100)",-0.452
13,"UniProt P77611 (peptide sequence: LFSAFRK, peptide start residue: 4)",0.344
14,"UniProt P0A698 (peptide sequence: SSLAFDTLYAEGQRR, peptide start residue: 38)",2.9
15,"UniProt P77316 (peptide sequence: HGDIFGHEFMGEVVETGKDVK, peptide start residue: 54)",-0.836
16,"UniProt P25553 (peptide sequence: VAFGGKAVEGK, peptide start residue: 351)",1.48
17,"UniProt P37342 (peptide sequence: SESLDDFFTR, peptide start residue: 261)",0.46
18,"UniProt P37197 (peptide sequence: GDENALTAQQK, peptide start residue: 330)",-0.521
19,"UniProt P27859 (peptide sequence: ELLPLIPAEK, peptide start residue: 188)",-0.738
20,"UniProt P00946 (peptide sequence: FEAKPANQLLTQPVK, peptide start residue: 293)",-0.633

row,Target,log2 fold change
1,"UniProt Q46861 (peptide sequence: EALPGWSGVDSTRLDTPGK, peptide start residue: 229)",0.959
2,"UniProt P76053 (peptide sequence: NVLIIHGK, peptide start residue: 116)",0.613
3,"UniProt P76502 (peptide sequence: VLVSPFLR, peptide start residue: 48)",0.397
4,"UniProt P18775 (peptide sequence: IAHAVDSAIPTK, peptide start residue: 42)",-0.536
5,"UniProt P25666 (peptide sequence: MHLFTIKK, peptide start residue: 171)",-0.804
6,"UniProt P08956 (peptide sequence: ITGDADKDAR, peptide start residue: 763)",-3.68
7,"UniProt P0AA41 (peptide sequence: LLAQQFEQHQIQKR, peptide start residue: 72)",-1.05
8,"UniProt P0A9B6 (peptide sequence: SLQSLPWR, peptide start residue: 82)",-0.912
9,"UniProt P52073 (peptide sequence: LEGGEGSVK, peptide start residue: 217)",-0.566
10,"UniProt P0AAG8 (peptide sequence: TQIGSLSGGNQQK, peptide start residue: 402)",0.32
11,"UniProt P75830 (peptide sequence: TNLDYTR, peptide start residue: 179)",-0.551
12,"UniProt P76187 (peptide sequence: HFGVSNFTPAQFALLQSR, peptide start residue: 154)",-0.944
13,"UniProt P36547 (peptide sequence: TANLHHLYHEPLPENLK, peptide start residue: 6)",-0.813
14,"UniProt P25742 (peptide sequence: SFTHLAPIHGTHIVER, peptide start residue: 116)",-1.07
15,"UniProt P23847 (peptide sequence: MAEMIQADWAK, peptide start residue: 392)",-0.859
16,"UniProt P13857 (peptide sequence: TVQGNVMLHQR, peptide start residue: 54)",-0.406
17,"UniProt P38035 (peptide sequence: APILLNGPTGAGK, peptide start residue: 209)",-1.38
18,"UniProt P56258 (peptide sequence: VGCVFATR, peptide start residue: 136)",-0.934
19,"UniProt P05804 (peptide sequence: DKNHPSVVMWSIANEPDTRPQGAR, peptide start residue: 399)",-0.737
20,"UniProt P30011 (peptide sequence: VRHYVELLEGTNTQLLDTR, peptide start residue: 135)",0.868
